A selection: hits, their analogues and other compounds. The true share with any hit is near 14%.
HCMV antiviral: inhibitors of human cytomegalovirus. AID 1259415. HFF cells, HCMV-luciferase reporter, 72 h; stronger effect = lower value. hit rate 4.5% among 410,000. activity change, negative = inhibition, % at 57.5 µM; in the data active = activity change below about -60%; inconclusive = no clear call, values can overlap the other calls; inactive = above about -39%
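Luciferase read-out from HCMV-luciferase-infected HFFs (MOI 1 PFU/cell) 72 h post infection at 37C; compounds added after 16 h cell attachment; activity normalized between buffer-only basal and Salinomycin (10uM) inhibitor controls.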
LASV entry inh: blocks Lassa virus binding to or entry into cells. Lassa virus pseudotype entry inhibition, cell reporter. Potency, µM (top dose mostly 37.9 µM), inactives show top-dose activity change, negative = inhibition, most hits filed as inhibitors. hit rate 1.2% among 300,000. AID 540256; calls by dose curve; tested in HEK293 cells; note: potency is the fitted concentration of half-maximal effect; nearly all actives have a fitted effect of over 50% in size
Pf growth 48h: inhibits P. falciparum growth in the first generation, 48 h; P. falciparum luciferase growth in erythrocytes, 48 h; Potency, µM (series often up to 28.7 µM), inactives show top-dose activity change, negative = inhibition, usual class: inhibitors; hit rate 5.9% among 310,000; note: potency is the fitted concentration of half-maximal effect
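Luciferase-expressing P. falciparum in infected erythrocytes (2% hematocrit, 0.1% parasitemia final) in RPMI 1640/0.5% Albumax were exposed to compound for 48 hours at 37 C, 5% CO2; growth read as luminescence.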
HCV inhibitor: HCV inhibition; Huh7.5.1 HCVcc-Cre infection, luciferase reporter, 44 h; Potency, µM (top dose mostly 41.8 µM), inactives show at the highest dose activity change, negative = inhibition, usual class: inhibitors; hit rate 3.4% among 340,000; AID 651820; note: potency is the fitted concentration of half-maximal effect
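Infectious HCV cell culture screen: compound-treated cells (1,000/well, pre-plated 4 h) are infected with HCVcc-Cre at roughly 0.5 moi and grown 44 h. Infection is quantified by luciferase signal after 15 min substrate incubation at room temperature.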
Marburg entry inh: blocks Marburg virus binding to or entry into cells; Marburg virus pseudotyped entry inhibition, cell reporter; Potency, µM (top dose mostly 37.8 µM), without a hit: at the top dose activity change, negative = inhibition, most hits filed as inhibitors; hit rate 1.8% among 300,000; AID 540276; calls by dose curve; tested in HEK293 cells; note: potency is the fitted concentration of half-maximal effect
Pf growth 96h: P. falciparum growth inhibition at 96 hours; P. falciparum luciferase reporter growth, 96 h; Potency, µM (highest dose often 28.7 µM), inactives show at the highest dose activity change, negative = inhibition, most hits filed as inhibitors; hit rate 6.9% among 320,000; AID 504834; note: potency is the fitted concentration of half-maximal effect
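Infected RBCs, 2% Hct / 0.05% parasitemia final; luciferase-reporter P. falciparum; cpd 96 h, 37 C, 5% CO2; luciferase detection reagent; luminescence.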
* marks the source's active call; other numbers are inactive results; u = inconclusive; x = no result shown; ! = not confirmed by another sample; [ ] = remark or other dose. Unless noted, calls come from the whole dose curve; as a rule, active = well fitted inhibition curve with a large enough effect; inconclusive = small, poorly fitted or top-dose-only effect, or another doubt; inactive = no such curve, though single readings can be large or run the other way. % is set by controls: 0 for no effect and ±100 for the full control effect.

SMILES | HCMV antiviral | LASV entry inh | Pf growth 48h | HCV inhibitor | Marburg entry inh | Pf growth 96h
Cc1cc(=O)nc2c3ccccc3n(C(C)C(=O)Nc3cc(F)ccc3F)n12 (stereo not drawn) | -35 | x | u | -18% | x | 10µM*
COc1ccccc1C(=O)Nc1c(C(=O)N(C)c2ccccc2)sc2nc(C)cc(C)c12 | -9 | 16%[46.1 µM] | x | x | 1%[46.1 µM] | x
CCC(C)NC(=O)CSc1nc2c(sc3ccccc32)c(=O)n1CCc1ccccc1 (stereo not drawn) | -33 | 0%[46.1 µM] | x | x | x | x
COc1ccc(N(CC(=O)N2CCN(c3ccccc3F)CC2)S(=O)(=O)c2c(C)noc2C)cc1 | -6 | -2%[46.1 µM] | -14% | 7% | 21%[46.1 µM] | 5.9µM*
Cc1ccc(N2C(=O)c3ccccc3C2C(=O)c2cc(C)ccc2O)cc1 (stereo not drawn) | u | -28% | 2.6µM* | -23% | -24% | 2.6µM*
Cc1cccc(-c2nc(CSCC(=O)N3CCN(c4cccc(C)c4C)CC3)c(C)o2)c1 | -65* | 7%[46.1 µM] | x | x | x | x
COc1cc(C(=O)OCC(=O)c2c[nH]c3ccccc23)ccc1OCC(=O)N1CCOCC1 | -64* | u | u | -24% | -14% | u
Cc1cccc(C)c1NC(=O)CSc1nnc(Cn2nnc(-c3ccccc3)n2)n1-c1ccccc1 | 1 | u | 9.3µM* | u | u | -17%
Cc1nc2cc(C(=O)OCC(=O)N(CC(C)C)C3CCS(=O)(=O)C3)ccc2n1-c1ccccc1 (stereo not drawn) | -96* | -3% | -14% | u | u | u
CCOC(=O)c1c(S(=O)(=O)N2CCCC(C(=O)NCc3ccccc3Cl)C2)c(C)n(C)c1C (stereo not drawn) | -11 | 6%[46.1 µM] | x | x | x | x
CC(=O)c1cc2c(cc1NC(=O)c1ccc(C)cc1)OCCO2 | 101 | x | 23% | -2% | x | 27%
COCCCNC(=O)c1c(NC(=O)c2nc(S(C)(=O)=O)ncc2Cl)sc2c1CCCC2 | 10 | 20%[46.1 µM] | x | x | 14%[46.1 µM] | x
CCOC(=O)C1CCCN(C(=O)c2ccccc2NC(C)=O)C1 (stereo not drawn) | 69 | 5% | -3% | 6% | -26% | x
CCCCNc1c(-c2ccc(OC)c(SC3CCCCC3)c2)nc2cnccn12 | x | x | 10µM* | u | x | 9.3µM*
O=C1/C(=C\c2ccco2)SC(=S)N1C1CCS(=O)(=O)C1 (stereo not drawn) | -74* | -6% | 34% | 11% | u | u
O=C(Nc1ccc2oc(-c3cccnc3)nc2c1)c1cccnc1 | 5 | 2% | -3% | -2% | 0% | u
C[C@H](CO)N1C[C@H](C)[C@H](CN(C)S(=O)(=O)c2ccc(C#N)cc2)OCc2cnnn2CCCC1=O | 23 | x | x | x | x | x
C=CCN1C(=O)[C@@H]2Cc3c([nH]c4ccccc34)C(c3cc(OC)c(OC)c(OC)c3)N2C1=S (stereo partly drawn) | 57 | x | 8.3µM* | -25% | x | u
CC(C(=O)Nc1ccccc1Br)c1ccc([N+](=O)[O-])cc1 (stereo not drawn) | u | x | 13µM* | u | 4% | 4.1µM*
O=C(Nc1nnc(Cc2ccccc2)s1)C1CCC1 | 10 | x | u | 1% | x | 1.7µM*
COc1ccc(CN2CCN(Cc3ccccc3OC)CC2)cc1 | 9 | x | 11% | 6% | x | 9%
CN(C)c1ccc(CC(=O)c2nc3ccccc3s2)cc1 | u | 3% | u | 8% | 3% | 3.3µM*
CCNC(=O)C1CCCN(C(=O)c2cc(F)cc(F)c2)CC1 (stereo not drawn) | -93* | x | x | x | x | x
O=C1Nc2ccccc2C(=O)N(c2ccc3c(c2)OCCO3)C1C(=O)NC1CC1 (stereo not drawn) | 62 | x | x | x | x | x
C=C(C)Cc1c(C)nc(-c2ccccc2)[nH]c1=O | 23 | 8% | u | 17% | 0% | x
SMILES | HCMV antiviral | LASV entry inh | Pf growth 48h | HCV inhibitor | Marburg entry inh | Pf growth 96h
COc1ccccc1S(=O)(=O)N(C)C[C@@H]1OCc2cn(nn2)CCCC(=O)N([C@H](C)CO)C[C@H]1C | 17 | x | x | x | x | x
CCN1CC(CNCc2cn(-c3ccc(OC)cc3)nc2-c2ccccc2Cl)CC1=O (stereo not drawn) | 19 | 2% | -8% | -24% | u | -5%
CCN(CC)c1ccc(C(=O)Nc2cccc(F)c2)cc1 | -24 | u | 5% | 10µM* | u | 25%
COc1ccccc1Cc1nc2ccccc2nc1SCC(=O)Nc1c(C)cccc1C | 4 | 21%[46.1 µM] | x | x | x | x
CC(=O)N1CCC(=NNc2nc3ccccc3[nH]2)CC1 | -15 | 0%[46.1 µM] | u | 13% | u | u
O=C(c1cc(S(=O)(=O)N2CCN(c3ccccc3)CC2)ccc1Cl)N1CCCC(C(F)(F)F)C1 (stereo not drawn) | -82* | u | u | 7.9µM* | u | u
O=C(NC(=S)Nc1ccccn1)c1cc(-c2ccccc2)nc2ccccc12 | -19 | 4% | 23% | -4% | -23% | -28%
Cc1ccc(NC(=O)C2(C)CCCN(C(C)C)C2)cc1C (stereo not drawn) | 19 | x | x | x | x | x
COc1cccc(/C=N/n2c(C)nc3ccccc32)c1OC | -9 | 3% | 2% | 8.9µM* | -3% | 38%
CCc1ccc(-c2nc(CN3CCC(C(=O)NCc4ccc(F)cc4)CC3)c(C)o2)cc1 | -17 | u | 13µM* | 18µM* | 21µM* | u
CC1CCCCC12NC(=O)N(CC(=O)OCc1cccc(F)c1)C2=O (stereo not drawn) | 0 | x | 13µM* | 2% | x | u
CCOc1cc(CNCCO)cc(Br)c1OCc1cccs1 | u | -25% | u | 5.6µM* | u | u
COc1ccc(C(=O)NCCNc2ccc([N+](=O)[O-])cc2)cc1OC | -11 | -2% | -7% | -4% | 4% | 5.2µM*
CCn1c(=O)c2cc(C(=O)NCCc3ccc(OC)c(OC)c3)sc2c2ccccc21 | -11 | -2%[46.1 µM] | x | x | 9%[46.1 µM] | x
CCOc1cc(CNCc2ccccc2)ccc1OCC(=O)NC1CCCCC1 | 40 | -19% | -5% | 2.5µM* | u | -44%
Cc1cc(C)c(C#N)c(SCc2ccccc2[N+](=O)[O-])n1 | -97* | 0% | 7% | -23% | -7% | -10%
CC(=O)Nc1ccc(SCC(=O)c2cc(C)n(Cc3cccs3)c2C)cc1 | -77* | u | 171% | -12% | u | 19%
Cc1cc(C)nc(NC(=O)C(c2ccccc2)c2ccccc2)n1 | 57 | 12% | 3% | 2% | -18% | 60%
Cc1ccc2nc(N3C(=O)C(O)=C(C(=O)c4ccc(C)o4)C3c3ccc(O)cc3)sc2c1 (stereo not drawn) | 6 | x | 5% | 24% | x | -30%
COc1cccc(/C=N/Nc2nn3cnnc3c3ccccc23)c1O | -29 | -11% | u | 15% | u | 0.33µM*
